The results in this text go back to PubChem BioAssay.

A short description of test [1]: small molecules captured by biotinylated probe aFSTL3 – biochemical, small-molecule microarray, fluorescence 635/667, stem cell growth factor project, primary screen (AID 1064).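 Further: measures binding of the biotinylated anti-FSTL3 antibody to printed compounds.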 Particulars: higher = more signal.
Test [2] in a line: binders from COS7 lysate, DM2A8 probe, primary screen, torsin A project, cell lysate, small-molecule microarray, fluorescence 635/667 (AID 1065). The following applies: higher = more signal, COS7 lysate expressing mutant human TOR1A.
A short description of test [3]: small molecules captured by biotinylated probe aFGF2 – biochemical, small-molecule microarray, fluorescence 635/667, stem cell growth factor project, primary screen (AID 1067).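 Further: measures binding of biotinylated aFGF2 protein to printed compounds on slides; z-score merges feature fluorescence and signal-to-noise across triplicate slides.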 The following applies: higher = more signal.
Test [4] is described as follows: small molecules captured by biotinylated probe aFGF10 – biochemical, small-molecule microarray, fluorescence 635/667, stem cell growth factor project, primary screen (AID 1071).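 Further: score merges 667 nm spot intensity and signal to noise from triplicate slides.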 Particulars: higher = more signal.
In test [5] the target is Neurogenic locus notch homolog protein 2 (Homo sapiens) (UniProt Q04721). Kind of test: small molecules binding Notch2 protein – biochemical, small-molecule microarray, 635 nm fluorescence, stem cell growth factors, primary screen (AID 1073). The following applies: higher = more signal.
In test [6] the target is Pro-neuregulin-1, membrane-bound isoform (Homo sapiens) (UniProt Q02297). The experiment in a line: small molecules binding neuregulin-1 protein – biochemical, small-molecule microarray, fluorescence 635/667, psychiatric disease protein project, primary screen (AID 1075).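 Further: score combines 667 nm spot fluorescence with signal to noise.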 Particulars: NRG1 binding, 635 nm fluorescence, higher = more signal.
Test [7] relates to Neuregulin-1 EGF-like domain. Kind of test: small molecules binding NRG1 EGF domain – biochemical, small-molecule microarray, 635 nm fluorescence, primary screen (AID 1081).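 Further: binding of the protein to compounds printed on small-molecule microarray slides.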 The following applies: higher = more signal.
Test [8] in a line: FRG1 expression reporter modulators in myotubes – cell-based, C2C12 myotubes, firefly/Renilla luciferase, luminescence, FRG1 inhibition for FSHD, primary screen (AID 1084). The following applies: FRG1 promoter luciferase, higher = more signal, called active from +8 up or from −8 down.
Test [9] in a line: small molecules captured by biotinylated probe aFST – biochemical, small-molecule microarray, fluorescence 635/667, stem cell growth factor project, primary screen (AID 1086).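 Further: score merges 667 nm fluorescence with signal-to-noise of each printed compound spot.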 Particulars: higher = more signal.
Test [10] can be described thus: binders of probe aHhip on microarray, primary screen, stem cell growth factor project, biochemical, small-molecule microarray, fluorescence 635/667 (AID 1087).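 Further: score merges spot fluorescence at 667nm with spot signal to noise ratio.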 Particulars: higher = more signal.
Test [11] relates to PRMT1 (protein arginine N-methyltransferase 1). Kind of test: small molecules binding arginine methyltransferase PRMT1 – biochemical, small-molecule microarray, 635 nm fluorescence, primary screen (AID 1088).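 Further: binding of Prmt1 protein to compounds spotted on small-molecule microarray slides.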 Particulars: higher = more signal.
Test [12] is described as follows: growth effects on S. cerevisiae YJM789 – YJM789 clinical isolate, OD600, 24 h, basal, primary screen (AID 1089).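 Further: growth of clinical yeast isolate S. cerevisiae YJM 789 seeded 1000 cells per well; test concentration not given here.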 Particulars: higher = more signal, called active from +8 up or from −8 down.
Test [13] can be described thus: S. pombe growth modifiers, basal conditions – strain 972, OD600, 24 h, no modulator, primary screen (AID 1090).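 Further: basal condition with compound alone and no growth modifier present; test concentration not given here.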 Particulars: S. pombe 972 growth, higher = more signal, called active from +8 up or from −8 down.
The nature of test [14]: budding yeast growth modifiers under rapamycin – strain BY4716, OD600, 96 h, primary screen (AID 1091). Further: test concentration not given here. The following applies: S. cerevisiae BY4716 + rapamycin, higher = more signal, called active from +8 up or from −8 down.
The target in test [15] is Torsin-1A-interacting protein 2 (Homo sapiens) (UniProt Q8NFQ8). The experiment in a line: small molecules binding lysate-expressed LULL1 – cell lysate, human LULL1 lysate, 635/667 nm fluorescence, primary screen (AID 1092).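 Further: probe is lysate of COS7 cells overexpressing human LULL1; score merges per-feature 667 nm fluorescence with signal-to-noise.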 Particulars: small-molecule microarray, hLULL1 lysate binding, 635 nm fluorescence; higher = more signal.
Test [16] is described as follows: optical density change of DRC41 E. coli – strain DRC41, OD650, 24 h, E. coli filamentation project, primary screen (AID 1093).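 Further: MC1000 strain lacking acrAB efflux and sulA so SOS filamentation is blocked; test concentration not given here.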 Particulars: E. coli DRC41 growth, higher = more signal, called active from +8 up or from −8 down.
A short description of test [17]: probe aLefty2 binding to arrayed compounds – biochemical, biotinylated probe, 635/667 nm fluorescence, primary screen (AID 1094).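 Further: score merges spot fluorescence near 667 nm with spot signal-to-noise ratio.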 Particulars: small-molecule microarray, higher = more signal.
In test [18] the test system is Noggin (protein binding on small-molecule microarray). The experiment in a line: small molecules binding Noggin protein – biochemical, 635/667 nm fluorescence, primary screen (AID 1095).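 Further: score merges 667 nm feature fluorescence with signal to noise over triplicate slides.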 Particulars: 635 nm fluorescence, higher = more signal.
Test [19] has as its target Neurogenic locus notch homolog protein 3 (Homo sapiens) (UniProt Q9UM47). The experiment in a line: small molecules binding NOTCH3 protein – biochemical, 635/667 nm fluorescence, primary screen (AID 1096). The following applies: small-molecule microarray, 635 nm fluorescence, higher = more signal.
Test [20] is described as follows: probe aEGFR binding to arrayed compounds – biochemical, biotinylated probe, 635/667 nm fluorescence, primary screen (AID 1097).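 Further: probe is a biotinylated anti-EGFR antibody binding compounds printed on slides; score combines fluorescence near 667 nm and signal to noise of each spot.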 The following applies: small-molecule microarray, higher = more signal.

Active and inactive are the calls of the source.

Neurogenic locus notch homolog protein 2 (Homo sapiens), sequence (Q04721 whole entry, looked up, canonical isoform): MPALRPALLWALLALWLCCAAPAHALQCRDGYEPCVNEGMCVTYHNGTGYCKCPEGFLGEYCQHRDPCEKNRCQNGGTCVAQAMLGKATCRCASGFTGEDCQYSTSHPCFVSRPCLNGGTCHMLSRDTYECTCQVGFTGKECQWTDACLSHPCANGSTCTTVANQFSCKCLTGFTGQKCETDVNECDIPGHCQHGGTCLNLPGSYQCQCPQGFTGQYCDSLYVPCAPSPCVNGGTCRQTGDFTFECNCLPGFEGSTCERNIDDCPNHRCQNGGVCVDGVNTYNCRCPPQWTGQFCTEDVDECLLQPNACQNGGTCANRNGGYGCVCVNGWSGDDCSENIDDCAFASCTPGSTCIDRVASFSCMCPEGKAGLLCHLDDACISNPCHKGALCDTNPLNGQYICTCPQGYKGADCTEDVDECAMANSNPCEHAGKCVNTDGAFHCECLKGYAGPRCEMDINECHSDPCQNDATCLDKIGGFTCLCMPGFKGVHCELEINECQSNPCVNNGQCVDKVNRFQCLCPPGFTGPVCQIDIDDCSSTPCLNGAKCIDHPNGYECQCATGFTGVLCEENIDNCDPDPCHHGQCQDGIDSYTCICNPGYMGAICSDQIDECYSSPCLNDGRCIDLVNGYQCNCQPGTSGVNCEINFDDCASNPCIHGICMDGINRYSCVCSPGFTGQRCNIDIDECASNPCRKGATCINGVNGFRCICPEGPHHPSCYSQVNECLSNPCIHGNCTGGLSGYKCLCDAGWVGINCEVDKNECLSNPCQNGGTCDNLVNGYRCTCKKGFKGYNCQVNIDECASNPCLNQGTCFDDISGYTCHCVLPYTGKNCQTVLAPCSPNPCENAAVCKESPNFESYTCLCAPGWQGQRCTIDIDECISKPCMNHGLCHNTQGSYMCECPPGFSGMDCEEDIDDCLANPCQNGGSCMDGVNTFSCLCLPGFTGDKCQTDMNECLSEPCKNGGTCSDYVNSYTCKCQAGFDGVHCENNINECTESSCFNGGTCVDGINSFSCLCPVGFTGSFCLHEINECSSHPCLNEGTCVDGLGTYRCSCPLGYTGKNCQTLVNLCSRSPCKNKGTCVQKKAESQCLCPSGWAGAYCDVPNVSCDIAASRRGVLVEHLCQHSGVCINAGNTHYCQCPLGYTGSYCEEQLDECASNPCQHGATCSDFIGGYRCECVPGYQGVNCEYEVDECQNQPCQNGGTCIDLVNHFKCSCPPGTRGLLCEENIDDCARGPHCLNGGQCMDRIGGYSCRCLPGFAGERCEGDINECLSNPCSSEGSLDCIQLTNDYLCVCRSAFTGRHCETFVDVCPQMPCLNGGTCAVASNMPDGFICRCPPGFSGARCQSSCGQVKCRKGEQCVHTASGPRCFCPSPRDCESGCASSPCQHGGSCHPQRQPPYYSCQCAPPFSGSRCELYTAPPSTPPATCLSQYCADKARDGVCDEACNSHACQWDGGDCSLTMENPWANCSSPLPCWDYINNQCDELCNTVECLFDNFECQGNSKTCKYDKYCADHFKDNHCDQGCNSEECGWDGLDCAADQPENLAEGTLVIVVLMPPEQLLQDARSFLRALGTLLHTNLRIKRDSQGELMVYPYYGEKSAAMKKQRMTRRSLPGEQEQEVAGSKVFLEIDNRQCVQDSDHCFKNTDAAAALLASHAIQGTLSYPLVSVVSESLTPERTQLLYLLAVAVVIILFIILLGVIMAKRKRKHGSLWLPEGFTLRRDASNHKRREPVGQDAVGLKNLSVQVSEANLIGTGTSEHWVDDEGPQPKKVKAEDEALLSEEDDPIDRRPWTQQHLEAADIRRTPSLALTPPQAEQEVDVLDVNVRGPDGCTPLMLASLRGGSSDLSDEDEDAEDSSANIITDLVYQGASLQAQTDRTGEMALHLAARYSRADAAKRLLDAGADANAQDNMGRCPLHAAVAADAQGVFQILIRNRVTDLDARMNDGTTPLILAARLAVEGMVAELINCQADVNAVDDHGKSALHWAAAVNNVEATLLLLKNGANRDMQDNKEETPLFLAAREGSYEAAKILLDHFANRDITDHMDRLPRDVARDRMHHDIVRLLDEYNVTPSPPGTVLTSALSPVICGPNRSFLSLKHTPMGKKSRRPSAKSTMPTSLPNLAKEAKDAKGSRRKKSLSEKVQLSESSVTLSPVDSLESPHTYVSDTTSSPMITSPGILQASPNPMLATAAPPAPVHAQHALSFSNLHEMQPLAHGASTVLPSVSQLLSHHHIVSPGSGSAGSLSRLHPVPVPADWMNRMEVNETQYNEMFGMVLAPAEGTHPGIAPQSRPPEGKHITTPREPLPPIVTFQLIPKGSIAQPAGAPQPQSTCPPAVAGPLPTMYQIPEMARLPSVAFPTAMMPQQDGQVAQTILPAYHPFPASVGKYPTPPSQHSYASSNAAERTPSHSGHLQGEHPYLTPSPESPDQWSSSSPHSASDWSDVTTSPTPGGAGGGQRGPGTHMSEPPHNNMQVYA
Pro-neuregulin-1, membrane-bound isoform (Homo sapiens), sequence (Q02297 whole entry, looked up, the tested form may be a part, canonical isoform): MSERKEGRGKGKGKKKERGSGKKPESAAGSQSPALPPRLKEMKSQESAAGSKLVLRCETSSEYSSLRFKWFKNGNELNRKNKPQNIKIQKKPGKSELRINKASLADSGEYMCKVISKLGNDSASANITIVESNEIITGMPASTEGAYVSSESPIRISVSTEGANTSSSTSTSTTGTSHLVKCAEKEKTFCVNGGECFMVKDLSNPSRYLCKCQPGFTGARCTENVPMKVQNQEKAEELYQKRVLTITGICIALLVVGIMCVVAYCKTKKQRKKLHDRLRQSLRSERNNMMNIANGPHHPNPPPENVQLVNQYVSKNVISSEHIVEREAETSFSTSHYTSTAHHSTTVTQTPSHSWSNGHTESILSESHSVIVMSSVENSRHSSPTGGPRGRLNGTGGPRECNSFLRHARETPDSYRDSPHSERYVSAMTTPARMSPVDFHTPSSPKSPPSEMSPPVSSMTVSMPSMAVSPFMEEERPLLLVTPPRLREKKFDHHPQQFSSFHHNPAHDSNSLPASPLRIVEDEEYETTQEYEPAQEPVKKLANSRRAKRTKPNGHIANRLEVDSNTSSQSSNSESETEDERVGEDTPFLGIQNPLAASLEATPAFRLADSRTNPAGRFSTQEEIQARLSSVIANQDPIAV
Torsin-1A-interacting protein 2 (Homo sapiens), sequence (Q8NFQ8 whole entry, looked up): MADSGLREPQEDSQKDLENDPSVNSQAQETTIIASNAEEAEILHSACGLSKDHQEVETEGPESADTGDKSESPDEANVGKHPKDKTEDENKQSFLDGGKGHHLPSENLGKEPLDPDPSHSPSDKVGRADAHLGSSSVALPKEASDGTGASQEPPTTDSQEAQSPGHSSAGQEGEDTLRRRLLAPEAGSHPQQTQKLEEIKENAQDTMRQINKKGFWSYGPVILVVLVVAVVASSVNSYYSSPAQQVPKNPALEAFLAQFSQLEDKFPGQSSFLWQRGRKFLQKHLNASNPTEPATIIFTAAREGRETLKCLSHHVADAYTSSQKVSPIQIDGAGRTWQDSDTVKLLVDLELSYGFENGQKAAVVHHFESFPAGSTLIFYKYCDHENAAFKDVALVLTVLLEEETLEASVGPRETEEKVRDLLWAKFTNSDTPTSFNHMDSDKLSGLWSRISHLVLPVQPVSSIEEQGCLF

On to `O=C1NC(=O)C2C1C=CC(C(O)c1cc(C(F)(F)F)cc(C(F)(F)F)c1)N2Nc1ccc(Cl)cc1Cl` (stereo not given), for which the composite z-score amounted to 0.812 in test [1]; 0.623 in test [2]; 0.277 in [3]; 0.404 in test [4]; 0.351 in test [5]; 1.45 in test [6]. The composite z-score in test [7] is 0.766; in [9], 0.881; in [10] it was -0.0346; in [11], 0.33; in [15], 2.24; in test [17], 0.0094. For the same compound, the composite z-score in test [18] was -0.93; in test [19], 0.398; in test [20] it was 0.228. Moreover, the z-score in test [8] is -0.166 (inactive); in test [12], -1.44 (inactive); in test [13], -17 (active); in test [14], -0.256 (inactive); in [16], -2.34 (inactive).
Take `CCCCN1CC=CC23O[C@@H]4C=CCOC(=O)[C@@H]4[C@H]2C(=O)N(C(C)CO)[C@@H]3C1=O` (stereo not given in full): the composite z-score is 0.762 in test [1]; -0.665 in test [2]; -0.187 in [3]; -0.174 in [4]; -1.03 in [5]; 1.7 in test [6]. Moreover, the composite z-score in test [7] was 0.745; in [9], -0.0725; in [10], -0.189; in [11], -1.57; in test [15], -0.449; in test [17], -0.205. For the same compound, the composite z-score in test [18] was -0.929; in test [19] it was -1.25; in test [20], -0.216. The z-score in test [8] was 1.66 (inactive); in test [12], -0.543 (inactive); in test [13] it was -1.22 (inactive); in test [14] it was -0.557 (inactive); in [16], -0.479 (inactive).
`CCOC(=O)[C@@H]1[C@@H]2C(=O)N(CC)C(=O)[C@@H]2C[C@@H]1Sc1ccccc1`: the composite z-score in test [1] was -0.528; in test [2], 1.04; in test [3], 0.0308; in [4] it was 0.712; in test [5], 1.39; in [6] it was 0.354. In addition, the composite z-score in test [7] is 1.33; in [9] it was 0.731; in test [10], -0.226; in [11], 0.814; in [15] it was 1.69; in test [17], -0.0632. Besides, the composite z-score is -0.132 in test [18], 0.722 in test [19] and 0.113 in [20]. The z-score in test [8] was -1.02 (inactive); in test [12] it was -0.624 (inactive); in [13], 0.792 (inactive); in [14], 2.66 (inactive); in test [16], 0.0399 (inactive).
As to `COC(=O)c1c(CC[C@@H](CO)NC(=O)N[C@H](Cn2cc(-c3ccccc3C)nn2)C(C)C)oc(C(C)=O)c1C(=O)OC`, the composite z-score in [1] is -0.157; in [2], -1.08; in [3], -0.129; in test [4], 0.415; in [5] it was -1.18; in [6], 0.638. Further, the composite z-score in test [7] is 0.309; in [9], -0.205; in test [10], 0.145; in [11] it was -0.469; in [15], -0.351; in [17], -0.29. The composite z-score in test [18] was -0.0001; in [19], -0.465; in [20] it was -0.218. Also, the z-score in test [8] was 0.87 (inactive); in test [12], -0.147 (inactive); in test [13] it was -0.644 (inactive); in test [14] it was 0.467 (inactive); in test [16], 0.537 (inactive).
As for `COc1ccc(C#Cc2ccc3c(c2)[C@]2(C(=O)N3)[C@H](C(=O)N3CCc4cc(OC)c(OC)cc4C3)[C@H]3C(=O)O[C@H](c4ccccc4)[C@H](c4ccccc4)N3[C@@H]2c2ccc(O)cc2)cc1`, the composite z-score in [1] is -0.439; in [2], 0.606; in test [3], -0.0583; in test [4], 0.282; in test [5], 0.781; in [6], 1.27. The composite z-score in test [7] is 1.19; in test [9], 0.295; in test [10] it was -0.12; in test [11], 1.57; in test [15], 2.28; in [17], -0.143. Moreover, the composite z-score was 0.875 in test [18], 1.01 in test [19] and -0.0142 in test [20]. Besides, the z-score in test [8] was 1.57 (inactive); in [12], 1.36 (inactive); in [13], 1.14 (inactive); in test [14], 1.91 (inactive); in test [16], -0.384 (inactive).
